Measurements from ChEMBL document CHEMBL3988442, “University of Dundee, Small-Polar-MMV Screening Library” (2021).
About 13,000 (27%) of roughly 48,000 compounds showed an effect of 50% or more. The list shows a part of the results.

test system: Wolbachia pipientis; assay: Anti-Wolbachia Cell-Based Screen; type: functional; design: scale not given: in the data most compounds retested in dose-response had high values; conditions: 5 µM

Row | Structure (SMILES) | Percent Effect [%]
1 | CN(C)[C@H]1CCN(c2ccnc(C(=O)NCc3ccco3)c2)C1 | -12.58
2 | O=C(CCN1C[C@H]2CC[C@@H]1CN(c1ncccn1)C2)NCc1ccco1 | -5.213
3 | COc1c(C)cnc(CN(C)C(=O)Nc2ccc3c(c2)CCO3)c1C | 3.992
4 | CN(Cc1nnc(C2CC2)n1C)C1CCN(Cc2ccccc2F)C1 (stereo not given) | 2.374
5 | COc1ccccc1OCc1cc(C(=O)N2[C@H](C)CC[C@@H]2C)n[nH]1 | -29.7
6 | COc1ccc(Cn2ccnc2)cc1F | 137.9
7 | CCN1CCN(c2ccc(C(=O)NC(C)CCOC)cc2)CC1 (stereo not given) | -9.084
8 | Cc1cccc(-c2ccc(C(=O)NCC3CCCOC3)c(=O)[nH]2)c1 (stereo not given) | 108.2
9 | Cn1cccc(NC(=O)NCCc2cccc(O)c2)c1=O | 2.871
10 | Cc1cc(C)n(-c2ccc(N3CCC4(CC3)OCCO4)nc2)n1 | 6.34
11 | CCN1CC2(CCC1=O)CCN(C(=O)c1ccc(Cl)cc1O)CC2 | -7.361
12 | Cc1nn(C)c(N2CCOCC2)c1CNC(c1cccs1)C(C)C (stereo not given) | 11.33
13 | O=C1CCCN1Cc1ncn2c1CN(C(=O)NC1CCCCC1)CCC2 | 133.6
14 | CCc1nc(C)c(C(=O)NCCNc2cnccn2)s1 | 1.537
15 | CCOc1ccc(-n2ccc3nc(N4CCCC4)ncc3c2=O)cc1 | -8.321
16 | Cc1cnccc1-n1nc(C(C)C)nc1CCN(C)S(C)(=O)=O | -12.77
17 | CCn1c(C)nnc1CN(C)C1CCN(Cc2c(C)noc2C)C1 (stereo not given) | -8.892
18 | CCOC(C)C(=O)Nc1ccc(Sc2nncn2C)c(Cl)c1 (stereo not given) | -6.719
19 | Cn1ccc(C(=O)Nc2nc(-c3ccc(Cl)cc3)n[nH]2)cc1=O | 5.787
20 | COC(=O)CN(CC1CCOC1)C1CC1 (stereo not given) | -11.06
21 | CC(C)n1cc(C(=O)NCCN(C)C)c2n[nH]c(=O)c-2c1 | 115.3
22 | Cc1ccc(CN2CC[C@H](c3nnc(-c4ccco4)o3)C2)cc1 | -0.8562
23 | COc1cc(NC(=O)N(C)CCC2CC2)ncn1 | 6.653
24 | CN(Cc1cnc(N)nc1)C(=O)C1CCN(C(=O)C2CCCC2)CC1 | -2.189
25 | Cn1nc(Cn2ccnc2)c2c1CN(C(=O)c1ccc[nH]1)C2 | -17.57
26 | CCN1CCN(C(=O)c2cc(NC(=O)c3ccccc3)n(C)n2)CC1 | 93.08
27 | COc1ccccc1CN1CC[C@H](c2nnc(-c3cncn3C)o2)C1 | -5.308

Row | Structure (SMILES) | Percent Effect [%]
28 | Cn1nnc2c1C(COCC1CC1)CN(C(=O)[C@H]1CCCO1)C2 (stereo not given in full) | 10.79
29 | Cl.Cn1cncc1CN1CCc2nc3sccc3c(=O)n2CC1 | 103.5
30 | CC(NC(=O)NC1CCN(Cc2ccccn2)CC1)c1nncn1C (stereo not given) | 0.2394
31 | CCc1noc(CS(=O)(=O)Cc2ccccc2Cl)n1 | -7.562
32 | COc1ccccc1-c1cc(C(F)(F)F)c2c(C)nn(CC(=O)O)c2n1 | -3.37
33 | Cc1cccc(OC2CCN(S(=O)(=O)Cc3cccc(F)c3)CC2)n1 | -8.664
34 | O=C(c1ccncc1)N1CCCN(Cc2nnc(C3CC3)o2)CC1 | -12.73
35 | COc1cccc(C(O)CNC(=O)CC2CCCCC2)c1 (stereo not given) | 1.218
36 | CCC(O)(CNCc1ncc[nH]1)c1ccc(Br)cc1 (stereo not given) | -2.159
37 | CN(C)Cc1nn(C)c2c1CCN(C(=O)c1cccnc1)C2 | 84.36
38 | CCN1CCC(CNC(=O)C(c2ccc(F)cc2)N(C)C)(N(C)C)CC1 (stereo not given) | -1.923
39 | Cc1ncc(CN2CCc3c(nc(-c4ccccn4)[nH]c3=O)C2)n1C | 100.8
40 | c1cnnc(N2CCCC2CNc2ncnc3c2CCC3)c1 (stereo not given) | 2.71
41 | Cc1nc(-c2cccs2)ccc1C(=O)N1CCN(CCO)CC1 | -3.936
42 | COc1ccc(-n2ccc(C(=O)NCCN3CCCCC3C)n2)cc1 (stereo not given) | -3.568
43 | CC(=O)NCCCSC1CCN(c2c(F)cccc2F)C1=O (stereo not given) | 8.134
44 | Cc1cc(=O)[nH]c(=O)n1COCCOCc1ccccc1 | 87.63
45 | O=C(C1CCCC1)N1CCCC2(CCN(c3cnccn3)CC2)C1.O=C(O)C(F)(F)F | -29.32
46 | CCOc1ccc(CNCc2cccnc2N(C)C)cc1 | 80.05
47 | NC(=O)COc1ccc(CN2CC[C@@]3(O)CCCC[C@H]3C2)cc1Cl | 11.68
48 | CC1CCN(S(=O)(=O)c2cccnc2)c2ccccc2S1 (stereo not given) | -3.494
49 | COc1cc(S(=O)(=O)N2CCc3ccc(F)cc32)cc(C(=O)O)c1OC | -3.468
50 | COc1cccc(CNC(=O)N2CCN(Cc3cc(C)on3)CC2)c1 | -11.4
51 | COc1cccc(-c2n[nH]cc2C(=O)NC(C)c2nc(C(C)C)no2)c1 (stereo not given) | -2.83
52 | Cc1nc(C(C)C)ncc1C(=O)N1CCc2c(nc(N(C)C)[nH]c2=O)C1 | -2.755
53 | Cc1cc(NC(=O)CCN2CCn3c(C)nnc3C2)no1 | -12.27
54 | Cc1cc2c(=O)n3c(nc2s1)CCN(Cc1cnc(C)n1C)CC3.Cl | 108.4

Row | Structure (SMILES) | Percent Effect [%]
55 | O=C(O)C(F)(F)F.c1ccc(C[C@H]2CN(Cc3nccs3)CC[C@@H]2OCC2CC2)cc1 | -18.04
56 | CCOc1ncnc2c1CCN(C(=O)c1ccncc1F)CC2.O=C(O)C(F)(F)F | -6.025
57 | O=C1NC2(CCc3ccccc31)CCN(C(=O)c1cccnc1)C2 (stereo not given) | 113.1
58 | CNS(=O)(=O)CCCN1CCCC1c1cc(C)on1 (stereo not given) | -6.242
59 | COCC(=O)Nc1ccccc1-c1ccc(=O)n(C)n1 | 7.916
60 | CCC(C)(NCC(=O)OC)c1nccs1 (stereo not given) | -7.626
61 | O=C(NCCN1CCC(c2cccs2)CC1)c1ccc(F)cc1Cl | 122.6
62 | Cc1nc(C)n(C2CCCN(C(=O)c3cn4cccnc4n3)C2)n1 (stereo not given) | 114.3
63 | Cc1nc(C)n(CC2CCCN(CCc3ccncc3)C2)n1 (stereo not given) | -0.4528
64 | Cc1nc(C)n(C2CCCN(C(=O)c3cccc4[nH]ncc34)C2)n1 (stereo not given) | 0.6187
65 | Cc1noc(CCCNS(=O)(=O)N2CCCC2c2ccco2)n1 (stereo not given) | -11.05
66 | COc1cccc(CN2CCC3(CC(Nc4ccncn4)C3)C2)c1F (stereo not given) | 97.57
67 | CCc1ccccc1OC1CN(C(=O)CN(C)Cc2ccncc2)C1 | 0.8406
68 | CN1CCC2(CCN(Cc3nccs3)CC2)C1=O.O=C(O)C(F)(F)F | 4.782
69 | COC(=O)c1cccn1C1CCN(C(=O)c2cc(C)ccc2O)CC1 | -6.759
70 | O=C1OCCN1CC(=O)N1C[C@H]2CC[C@@H]1CN(C(=O)c1cccnc1)C2 | -9
71 | CN1C[C@@H](C(=O)N(C)C)[C@@]2(CCc3ccccc3C(=O)N2)C1.Cl | 136.2
72 | OC(CN1CCC(c2ccn[nH]2)CC1)c1ccc(F)cc1F (stereo not given) | 102.6
73 | CC(C)c1nn(C)c(N2CCOCC2)c1CNCCS(C)(=O)=O | -4.469
74 | Cc1nccn1CC1CCCN1S(=O)(=O)Cc1ccon1 (stereo not given) | 0.377
75 | CC(C)Oc1ncccc1CNC(=O)c1cc[nH]n1 | 6.018
76 | Cc1noc(CCCC(=O)NC(C)c2nnc3n2CCC3)n1 (stereo not given) | -11.73
77 | COc1cccc2c1OCC(C(=O)N1CCN(CCS(C)(=O)=O)CC1)C2 (stereo not given) | -9.844
78 | O=C1CC2(CCN(Cc3cccs3)C2)CN1c1cccc(F)c1 (stereo not given) | 17.5
79 | CCN(Cc1cnn(CC)c1)C(=O)CN1C(=O)CCc2ccccc21 | -11.46
80 | Cc1ccc(CN2CC(O)CN(C(=O)OCC(C)C)CC2=O)cc1 (stereo not given) | 102.7
81 | CCCC(O)CN1CCC(=O)N(Cc2ccccc2)Cc2ccccc21 (stereo not given) | 123.8

Row | Structure (SMILES) | Percent Effect [%]
82 | Cc1ccc(Sc2ccc(N3CCC(C(=O)O)CC3)nn2)cc1 | 6.07
83 | O=C(O)C(F)(F)F.O=C(c1cnccn1)N1CCCC2(CCN(Cc3ccc(F)cc3)C2)C1 (stereo not given) | 8.086
84 | c1ccc2sc(NCC3(N4CCOCC4)CCSC3)nc2c1 (stereo not given) | 0.766
85 | c1ccc2c(c1)CN(c1ncnc3c1CCNC3)CCO2 | -28.26
86 | CCn1cc(CNc2ccc3nccnc3c2)cn1 | 0.1341
87 | COC(=O)c1ccc(S(=O)(=O)N2CCC(Oc3cccnn3)CC2)cc1 | -19.83
88 | Cc1cccc(N2CCC(NCc3cnc(C4CCC4)s3)CC2)n1 | 7.912
89 | O=C1NCCN(Cc2ccoc2)C1CC(=O)N1CCc2sccc2C1 (stereo not given) | -12.03
90 | Cc1ccccc1C(CC(=O)NCC(N)=O)c1ccccc1 (stereo not given) | -4.865
91 | CC(NC(=O)NCCNc1ccccn1)c1cccs1 (stereo not given) | 84.24
92 | O=C1CC[C@H](C(=O)N(Cc2cccc(Br)c2)C2CC2)N1 | 5.086
93 | COCCN1CCC(c2cncc(-c3ccccc3C)n2)CC1 | 100.9
94 | Cc1ccccc1CS(=O)(=O)CC(=O)N(C)Cc1cccc(F)c1 | -33.07
95 | Cc1ccc2c(c1C)OCC2NCc1cccc(C#N)c1 (stereo not given) | -16
96 | CN1C[C@@H](n2cnc(-c3ccccc3)c2-c2ncc[nH]2)C[C@H]1C(=O)O | -3.61
97 | FC(F)(F)c1cc(C2CCCN(c3ncccn3)C2)n2ccnc2n1 (stereo not given) | 126.4
98 | Cn1cc(C(=O)Nc2ccc3c(c2)N(C(=O)c2ccco2)CC3)nn1 | 115.2
99 | CCc1nccn1CC(=O)N1C[C@H]2CC[C@@H]1CN(S(=O)(=O)N(C)C)C2 | -7.287
100 | Cc1ccccc1N1CC2(CCN(Cc3nccn3C)C2)CC1=O.O=C(O)C(F)(F)F (stereo not given) | 12.68
101 | Cc1cc(CNC(=O)c2cc(C(C)C)n(C)n2)ccc1S(C)(=O)=O | -6.268
102 | c1ncn(CC2CCCCN2Cc2csc(C3CCCC3)n2)n1 (stereo not given) | 3.175
103 | O=C(NCCn1ccc(-c2ccccn2)n1)C1CCC1 | 100.8
104 | CN(C)C(=O)CC1CC2(CCN(C(=O)N(C)C)CC2)Oc2ccccc21 (stereo not given) | -10.67
105 | COc1cccc(Cn2cccc(C#N)c2=O)c1 | -6.219
